Assay outcomes deposited in PubChem by National Center for Advancing Translational Sciences (NCATS).
A selection: hits, their analogues and other compounds. The true share with any hit is near 2.9%.
Nrf2 ARE act – qHTS of Nrf2 Activators | AREc32 ARE-luciferase reporter (MCF7-derived line), luminescence, 24 h | Potency, µM (doses to about 46.1 µM), for the others: top-dose activation, usual class: activators | 0.31% of 410,000 active; also: % of control where 0% means no effect; nearly all actives have a fitted effect of over 65% in size
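Each well held 1000 AREc32 cells, which were incubated with compound for 24 hr at 37 deg C after overnight attachment, and ARE reporter activity was quantified by firefly luciferase luminescence.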
A549 tox – Nrf2 qHTS screen for inhibitors: counterscreen for cytotoxicity | A549 ARE-Fluc cells, CellTiter-Fluor viability, 18-24 h | Potency, µM (highest dose often 46 µM), for inactives: at the highest dose activity change, negative = cytotoxicity, actives largely listed as inhibitors | 0.16% of 390,000 active | AID 504648, 2011; also: % is scaled to controls: 0 for no effect and ±100 for the full control effect
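A549 ARE-Fluc cells in 5% FBS OPTI-MEM, 5000 cells/well, rested 2 h then exposed to compounds in concentration-response for 18-24 h at 37 °C. Viability by CellTiter-Fluor fluorescence (Ex 405/Em 525) after 30 min; luciferase luminescence (BugLite, 15 min, RT) read afterwards.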
Nrf2 block – Nrf2 qHTS screen for inhibitors. A549 ARE-Fluc reporter, luciferase luminescence, 18-24 h. Potency, µM (series often up to 46 µM), for inactives: top-dose activity change, negative = inhibition, most hits filed as inhibitors. 2.1% of 360,000 active; also: % is scaled to controls: 0 for no effect and ±100 for the full control effect; nearly all actives have a fitted effect of over 60% in size
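In this cell-based qHTS, ARE-driven firefly luciferase in A549 cells reports Nrf2 activity; the luminescent signal after BugLite lysis is the measured value, with a prior CellTiter-Fluor read for cell health.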
ATXN2 expr inh – Primary qHTS for Inhibitors of ATXN expression | 0.72% of 360,000 active | Potency, µM (highest dose often 57 µM), without a hit: at the highest dose activity change, negative = inhibition, actives largely listed as inhibitors | HEK-293 ATXN2-luciferase reporter, luminescence, 24 h; also: % is scaled to controls: 0 for no effect and ±100 for the full control effect; nearly all actives have a fitted effect of over 55% in size
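qHTS (up to 57 uM final) was run with 24 h compound exposure of reporter cells at 37 °C. Each well was multiplexed: SteadyGlo luminescence measured ATXN2-luciferase expression after a fluorogenic Gly-Phe-AFC viability readout (25 uM final).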
ATXN viability – Viability Counterscreen for Primary qHTS for Inhibitors of ATXN expression; S2 cells (HEK-293 line with an ATXN2-luciferase reporter) viability, CellTiter-Fluor protease fluorescence, 24 h; Potency, µM (highest dose often 56.7 µM), hits mostly cytotoxic; 0.49% of 400,000 active; AID 651635, 2014; also: nearly all actives have a fitted effect of over 40% in size
* hit, by the source's call; [ ] = dose if it differs, or a comment. Calls follow the shape of the dose curve; as a rule, active = well fitted curve in the direction sought with a large enough effect; inconclusive = small, poorly fitted or top-dose-only effect, or another doubt; inactive = no such curve, though single readings can be large; an effect the other way counts as inactive or inconclusive. Potency is read from the fitted curve at half-maximal effect.

How did COc1ccccc1COn1c(=O)c(-c2ccco2)[n+]([O-])c2ccccc21 do in these assays?
Nrf2 ARE act: 9.3%; A549 tox: -2.2%; Nrf2 block: -27.1%; ATXN viability: inactive

Results for Cc1cc2c(cc1C)NC(c1c(C)n(C)n(-c3ccccc3)c1=O)C1=C(CC(C)(C)CC1=O)N2 (stereo not drawn) ?
Nrf2 ARE act: 9.2%; A549 tox: 10.3%; Nrf2 block: 11.8%; ATXN2 expr inh: 35.7%; ATXN viability: inactive

Results for C/C(=N\NC(=O)c1cccc(Br)c1)c1ccccn1 ?
Nrf2 ARE act: inconclusive; A549 tox: inconclusive; Nrf2 block: 2.31µM*; ATXN2 expr inh: inconclusive; ATXN viability: inconclusive

How did C/C(=N\NC(=O)c1cc2ccccc2cc1O)c1ccc2c(c1)OCO2 do in these assays?
Nrf2 ARE act: 2.5%; A549 tox: -5.5%; Nrf2 block: 7.9%; ATXN2 expr inh: -4.2%; ATXN viability: inactive

What do the screens show for `N#Cc1cc2c([nH]c1=O)CCCC2`?
Nrf2 ARE act: -0.5%; A549 tox: -0.6%; Nrf2 block: -17.0%; ATXN2 expr inh: 11.0%; ATXN viability: inactive

How did O=C(CN(Cc1ccco1)C(=O)c1ccc([N+](=O)[O-])cc1)Nc1ccccc1C(F)(F)F do in these assays?
Nrf2 ARE act: 2.6%; A549 tox: -7.9%; Nrf2 block: 6.4%; ATXN viability: inactive

Results for C=CCC1c2cccc(C(=O)O)c2C(=O)N1c1ccc(F)cc1 (stereo not drawn) ?
Nrf2 ARE act: 0.1%; A549 tox: -3.7%; ATXN2 expr inh: -8.9%; ATXN viability: inactive

How did Cc1nc2cc(NS(=O)(=O)c3c(C)c(C)cc(C)c3C)ccc2s1 do in these assays?
Nrf2 ARE act: -0.2%; A549 tox: inconclusive; Nrf2 block: 11.2µM*; ATXN2 expr inh: -10.8%; ATXN viability: inconclusive

Results for Cc1nc(N2CCCCCC2)c2ccccc2n1 ?
Nrf2 ARE act: 1.2%; A549 tox: -10.1%; Nrf2 block: 18.4µM*

What do the screens show for `CC(C)OCc1cc(CN2CCN(c3cccc(C(F)(F)F)c3)CC2)c(O)c2ncccc12`?
Nrf2 ARE act: 0.6%; A549 tox: -25.1%; Nrf2 block: 16.4µM*

How did CCOc1c(Br)cc(C(=O)NCCCn2ccnc2)cc1OC do in these assays?
Nrf2 ARE act: -0.9%; A549 tox: 0.9%; Nrf2 block: -5.7%; ATXN2 expr inh: -2.4%; ATXN viability: inactive

Results for O=C(Nc1nnc(-c2ccccc2F)s1)C1CCCO1 (stereo not drawn) ?
Nrf2 ARE act: 3.16µM*; A549 tox: -2.2%; Nrf2 block: inconclusive; ATXN2 expr inh: 27.3%; ATXN viability: inactive

What do the screens show for `NC(=O)/C=C\C(=O)Nc1cccc(C(F)(F)F)c1`?
Nrf2 ARE act: inconclusive; A549 tox: -21.3%; Nrf2 block: 1.84µM*; ATXN2 expr inh: -33.1%; ATXN viability: inactive

How did Cc1cc(C)c(S(=O)(=O)/N=C2/C=C(Sc3ncn[nH]3)C(=O)c3ccccc32)cc1C do in these assays?
Nrf2 ARE act: -3.5%; A549 tox: inconclusive; Nrf2 block: inconclusive; ATXN2 expr inh: 14.1µM*; ATXN viability: 22.4µM*

What do the screens show for `CC(=O)Nc1ccc(-c2ccc(NC(C)=O)cc2)cc1`?
Nrf2 ARE act: 0.3%; A549 tox: -0.1%; Nrf2 block: inconclusive; ATXN2 expr inh: -9.1%[11.3 µM]; ATXN viability: inactive

How did Cc1cc(C)cc(Nc2cc(C(=O)NCCCN(Cc3ccccc3)C(C)C)c3ccccc3n2)c1 do in these assays?
Nrf2 ARE act: 1.1%; A549 tox: inconclusive; ATXN2 expr inh: 14.1µM*; ATXN viability: 12.6µM*

How did Cc1ccc(S(=O)(=O)CCSc2nc(C)cc(C)c2C#N)cc1 do in these assays?
Nrf2 ARE act: 4.3%; A549 tox: -21.2%; Nrf2 block: 20.6µM*; ATXN2 expr inh: -0.3%; ATXN viability: inactive

How did CCOC(=O)N1CCc2c(sc3c2c(=O)n(Cc2ccccc2)c(=O)n3Cc2ccccc2F)C1 do in these assays?
Nrf2 ARE act: 0.0%; A549 tox: 0.8%; Nrf2 block: inconclusive; ATXN2 expr inh: -0.1%; ATXN viability: inactive

How did Nc1nc(OCC2CCCCC2)c2[nH]cnc2n1 do in these assays?
Nrf2 ARE act: 1.1%; A549 tox: inconclusive; Nrf2 block: 18.4µM*; ATXN2 expr inh: 14.1%; ATXN viability: inactive

How did COc1ccccc1NC1=Nc2cccc3cccc1c23 do in these assays?
Nrf2 ARE act: 0.1%; A549 tox: 25.9µM*; Nrf2 block: -27.5%; ATXN2 expr inh: -21.0%; ATXN viability: inconclusive

Results for O=C(Nc1ccc(C(F)(F)F)cc1)C1=NN(C2CCS(=O)(=O)C2)C(=O)CC1 (stereo not drawn) ?
Nrf2 ARE act: 3.1%; A549 tox: 11.9%; Nrf2 block: -59.1%; ATXN viability: inactive

Results for CCCCCCc1cc2cc(C(=O)Nc3ccccc3)c(=O)oc2cc1O ?
Nrf2 ARE act: -0.9%; A549 tox: -2.6%; Nrf2 block: 2.3%; ATXN2 expr inh: 7.08µM*; ATXN viability: inactive

What do the screens show for `COc1ccc(OC)c(-c2cc(C(=O)Nc3cc(C)n(Cc4ccc(Cl)cc4)n3)no2)c1`?
Nrf2 ARE act: 3.7%; A549 tox: 17.7%; ATXN2 expr inh: -34.0%; ATXN viability: inconclusive

How did O=C(Nc1ccccc1)c1cn2ccccc2n1 do in these assays?
Nrf2 ARE act: -1.7%; A549 tox: 1.3%; Nrf2 block: inconclusive; ATXN2 expr inh: 11.2µM*; ATXN viability: inactive

How did CCc1ccc(-c2nc(CN3CCCC(C(=O)N4CCN(c5cc(Cl)ccc5C)CC4)C3)c(C)o2)cc1 (stereo not drawn) do in these assays?
Nrf2 ARE act: 5.7%; A549 tox: inconclusive; Nrf2 block: inconclusive; ATXN2 expr inh: 20µM*; ATXN viability: 15.8µM*

How did CSc1cccc(Nc2cc(C(=O)NCCCN(Cc3ccccc3)C(C)C)c3ccccc3n2)c1 do in these assays?
Nrf2 ARE act: -3.4%; A549 tox: inconclusive; ATXN2 expr inh: 25.1µM*; ATXN viability: inconclusive

Results for CCCC(C(=O)NCCC(C)C)N(Cc1ccc(OC)cc1)C(=O)c1snc(C(N)=O)c1N (stereo not drawn) ?
Nrf2 ARE act: -0.1%; A549 tox: -2.9%; Nrf2 block: -15.9%; ATXN2 expr inh: 15.2%; ATXN viability: 23.8µM*

Results for CN1C(=O)[C@H]2[C@@H](c3ccc(F)cc3)N3C(=O)c4ccccc4NC(=O)[C@@]3(C)[C@H]2C1=O ?
Nrf2 ARE act: -0.3%; A549 tox: -0.9%; Nrf2 block: -2.8%; ATXN2 expr inh: -2.0%; ATXN viability: inactive

Results for Cc1ccc(N2NC(=O)/C(=C\c3cc4c(cc3[N+](=O)[O-])OCO4)C2=O)cc1C ?
Nrf2 ARE act: -0.7%; A549 tox: -13.7%; Nrf2 block: inconclusive; ATXN2 expr inh: inconclusive; ATXN viability: inconclusive

What do the screens show for `COc1ccc(C2Nc3ccccc3NC3=C2C(=O)CC(C)(C)C3)c(OC)c1OC` (stereo not drawn)?
Nrf2 ARE act: -0.9%; A549 tox: -4.5%; Nrf2 block: 1.8%; ATXN2 expr inh: -23.2%; ATXN viability: 0.282µM*
